Data from PubChem BioAssay (NCATS).
Inconclusive results are not listed. Entries that show only a call come without a potency. Active and inactive are the calls of the source. The call rests on the fitted dose curve; in most records, active means well fitted inhibition curve with a large enough effect; inconclusive means small, poorly fitted or top-dose-only effect; inactive means flat fitted curve, though single readings scatter.

The compounds below were run against Calcium and integrin-binding protein 1 (Homo sapiens) (UniProt Q99828) (assay: Primary qHTS for Identification of Calcium Integrin Binding Protein 1 (CIB1) Competitor (AID 1508620;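 further: GST tagged CIB1 binding a fluorescein labelled alphaIIb integrin peptide tracer; top concentration of the series differs between compounds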)). Conditions: CIB1-GST / FITC-alphaIIb peptide fluorescence polarization; series mostly up to 114 µM.
Chain of Calcium and integrin-binding protein 1 (Homo sapiens) (Q99828 whole entry, looked up): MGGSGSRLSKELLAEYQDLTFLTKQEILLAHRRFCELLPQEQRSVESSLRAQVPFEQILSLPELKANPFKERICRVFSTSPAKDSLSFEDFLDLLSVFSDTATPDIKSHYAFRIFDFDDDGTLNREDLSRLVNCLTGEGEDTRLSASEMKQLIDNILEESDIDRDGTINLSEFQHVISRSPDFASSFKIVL
Source text: Assay Provider: Ulhas P. Naik, PhD Sidney Kimmel Medical College Thomas Jefferson University, Philadelphia, PA Primary function of platelets is to maintain hemostasis. At the site of vascular injury, platelets adhere to adhesive proteins such as collagen and von Willebrand factor. Adherent platelets are activated and generate soluble platelet agonists such as thrombin, ADP and thromboxane A2. Following exposure of circulating platelets to these agonists, results in platelet shape change, granule secretion and activation of platelet integrin alphaIIb-beta3. Ligand binding to activated integrin alphaIIb-beta3 triggers outside-in signaling, leading to platelet aggregation, stabilization of platelet plug, and clot retraction. Upon atherosclerotic plaque rupture also causes platelet plug formation, which underlies a number of cardiovascular diseases such as myocardial infraction and stroke. A number of anti-platelet drugs such as aspirin, clopidogrel, prasugrel, vorapaxar, and eptifibatide are currently available to prevent the thrombotic complications. However, these anti-platelet agents have several limitations including inherent variability in individual responses, developing resistance, and serious bleeding side effects. For these reasons they are not suitable for long-term protection. Based on the experiences with current anti-platelet drugs, it appears that the most useful therapeutic approach is to intersect the secondary responses such as integrin outside-in signaling or recruitment of platelets by TxA2 and secreted ADP. Compounds, which can largely preserve the primary hemostatic function of platelets but inhibit secondary response will be most desired therapeutic agents for treatment of cardiovascular disease. CIB1 is a calcium integrin binding protein, which specifically interact with the alphaIIb subunit of integrin alphaIIb-beta3. Binding of CIB1 to alphaIIb regulates the outside-in signaling in platelets, which is needed for thrombus stabilization and thrombus growth. […] Therefore, we propose that discovery of a small molecule that can prevent the association of CIB1 and alphaIIb-beta3 will be a potential anti-platelet agent that can block the thrombus formation without undue effect on hemostasis. Reference: [1] Naik MU, Nigam A, Manrai P, et al. CIB1 deficiency results in impaired thrombosis: the potential role of CIB1 in outside-in signaling through integrin alpha IIb beta 3. J Thromb Haemost.
PROTOCOL TABLES SEQUENCE No. (1, 2, 3, etc.); […] (e.g., Cells, Incubation, Reagent, etc.); VALUE and DESCRIPTION. 1; Reagent; 3 uL; Protein or buffer (4/3x) 2; Compound; 46 nL; Control inhibitor / compound library 3; Time; 15 min; Room temperature incubation 4; Reagent; 1 uL; Fluorescent labeled peptide (4x) 5; Time; 1000 rpm; Centrifuge 6; Time; 15 min; Room temperature incubation 7; Detection; Ex 480/ Em 540; ViewLux Fluorescence Read NOTES (numbers refer to sequence above) 1; Protein Mixture: C1B1-GST (final concentrations of 1 uM). […] 3; Room temperature incubation. 4; Fluorescent Labeled Peptide: FITC-aIIb (final concentration of 100 nM). Sequence of alphaIIb peptide: Acetyl-[…]-FITC (purity is 95.83%). 5; Centrifuge 1000 rpm (164 g) for 15 seconds. 6; Room temperature incubation. 7; ViewLux Fluorescent Polization Read: excitation = 480(20) / emission = 540(25) S and P; FITC Dichroic mirror.
With `C#C[C@]1(OC(C)=O)CC[C@H]2[C@@H]3CCC4=C[C@@H](OC(C)=O)CC[C@@H]4[C@H]3CC[C@@]21C` the Potency was “inactive”. In the case of `C[C@@H]1CN(CCCn2c3ccccc3c3ccccc32)C[C@H](C)N1`, the Potency is reported as “inactive”. For `Clc1ccc2c(c1)CCc1cccnc1C2=C1CCNCC1`, the Potency was “inactive”. For `CCOc1ccc(Cc2nccc3cc(OCC)c(OCC)cc23)cc1OCC`, the Potency was “inactive”. With `CCOC(=O)c1cccc(N)c1` the Potency was “inactive”. In the case of `CCN1CCC[C@H]1CNC(=O)c1c(OC)ccc(Br)c1OC`, the Potency is reported as “inactive”. For `C#C[C@]1(O)CC[C@H]2[C@@H]3CCC4=CC(=O)CC[C@@H]4[C@H]3CC[C@@]21C`, the Potency was “inactive”. With `CCCCCCCCCCCCCCNCCO` the Potency was “inactive”. In the case of `O=c1ccc2ccccc2o1`, the Potency is reported as “inactive”. With `O=C(OCC(O)CO)c1ccccc1Nc1ccnc2cc(Cl)ccc12` (stereo not given) the Potency was “inactive”. `Cc1ccc(C(=O)C(C)CN2CCCCC2)cc1` (stereo not given) was tested, and the Potency was “inactive”. In the case of `C[C@H]1[C@H](NC(=O)/C(=N/OC(C)(C)C(=O)O)c2csc(N)n2)C(=O)N1S(=O)(=O)O` (stereo in doubt), the Potency is reported as “inactive”. `C[C@]12CC[C@@H]3c4ccc(O)cc4CC[C@H]3[C@@H]1C[C@@H](O)[C@@H]2O` was tested, and the Potency was “inactive”. For `OC[C@H]1O[C@H](O[C@]2(CCl)O[C@H](CCl)[C@@H](O)[C@@H]2O)[C@H](O)[C@@H](O)[C@H]1Cl`, the Potency was “inactive”. In the case of `CC(Cc1cccc(C(F)(F)F)c1)NCCOC(=O)c1ccccc1` (stereo not given), the Potency is reported as “inactive”. For `O=c1[nH]c(=O)n([C@H]2C[C@H](O)[C@@H](CO)O2)cc1C(F)(F)F`, the Potency was “inactive”. For `COc1cccc(OC)c1C(=O)N[C@@H]1C(=O)N2[C@@H]1SC(C)(C)[C@@H]2C(=O)O`, the Potency was “inactive”. In the case of `CC(=O)c1ccc2c(c1)N(CCCN1CCC(CCO)CC1)c1ccccc1S2`, the Potency is reported as “inactive”. `COc1cc2c(cc1OC)C(C(C(=O)N(CCc1ccc(OC)c(OC)c1OC)CCc1ccc(OC)c(OC)c1OC)c1ccccc1)=NCC2` (stereo not given) was tested, and the Potency was “inactive”. `CNCC[C@@H](Oc1ccccc1C)c1ccccc1` was tested, and the Potency was “inactive”. `CCC(C(=O)OCCN(CC)CC)c1ccccc1` (stereo not given) was tested, and the Potency was “inactive”. In the case of `Cc1cc2c(cc1CC(=O)c1sccc1S(=O)(=O)Nc1onc(C)c1Cl)OCO2`, the Potency is reported as “inactive”. `Oc1c(Cl)cc(Cl)cc1Sc1cc(Cl)cc(Cl)c1O` was tested, and the Potency was “inactive”. For `Nc1ccc(C(=O)O)cc1`, the Potency was “inactive”. In the case of `c1ccc(CNCCNCc2ccccc2)cc1`, the Potency is reported as “inactive”. With `CN1CCN(CCCN2c3ccccc3Sc3ccc(S(=O)(=O)N(C)C)cc32)CC1` the Potency was “inactive”. In the case of `Cc1cc(O)c(C(C)C)cc1Cl`, the Potency is reported as “inactive”. For `C[C@H](O)C(=O)Nc1c(I)c(C(=O)NC(CO)CO)c(I)c(C(=O)NC(CO)CO)c1I`, the Potency was “inactive”. In the case of `C[C@H](CCC(=O)O)[C@H]1CC[C@H]2[C@@H]3C(=O)C[C@@H]4CC(=O)CC[C@]4(C)[C@H]3CC(=O)[C@]12C`, the Potency is reported as “inactive”. `CCCCCCCCCCCCCCCCOP(=O)([O-])OCC[N+](C)(C)C` was tested, and the Potency was “inactive”. In the case of `CCCN1CCCC[C@H]1C(=O)Nc1c(C)cccc1C`, the Potency is reported as “inactive”. With `NC[C@H]1O[C@H](O[C@H]2[C@H](O[C@@H]3O[C@H](CO)[C@@H](O)[C@H]3O)C(O)[C@H](N)C[C@@H]2N)[C@H](N)[C@@H](O)[C@@H]1O` (stereo not given in full) the Potency was “inactive”. In the case of `CCOC(=O)[C@H](CCc1ccccc1)N[C@@H](C)C(=O)N1Cc2ccccc2C[C@H]1C(=O)O`, the Potency is reported as “inactive”. For `CN1C(CCl)Nc2cc(Cl)c(S(N)(=O)=O)cc2S1(=O)=O` (stereo not given), the Potency was “inactive”. `CC(=O)OCC(=O)[C@@]1(OC(C)=O)[C@@H](C)C[C@H]2[C@@H]3C[C@H](F)C4=CC(=O)C=C[C@]4(C)[C@@]3(F)[C@@H](O)C[C@@]21C` was tested, and the Potency was “inactive”. `N[C@@H](CCC(=O)N[C@@H](CS)C(=O)NCC(=O)O)C(=O)O` was tested, and the Potency was “inactive”. With `COc1cc(C(=S)N2CCOCC2)cc(OC)c1OC` the Potency was “inactive”. For `Cc1c(C)n(Cc2ccccc2)c2ccc(C(=O)OCCN(C)C)cc12`, the Potency was “inactive”. With `CC(=O)OCC(=O)[C@@]1(O)CC[C@H]2[C@@H]3CCC4=CC(=O)C=C[C@]4(C)[C@H]3[C@@H](O)C[C@@]21C` the Potency was “inactive”. For `COC(=O)CCc1ccc(OCC(O)CNC(C)C)cc1` (stereo not given), the Potency was “inactive”.
